# From PubChem BioAssay
# CBX7 AlphaScr: CBX7 chromodomain binding inhibitors, primary screen, biochemical, AlphaScreen. AlphaScreen His6-CBX7 / biotin-H3K27me3 peptide binding; hits give low values. Chromobox protein homolog 7 (Homo sapiens), O95931. 66,000 compounds, 1.1% hits. normalised signal (fraction of DMSO) (test concentration not listed). AID 1224903, 2016; in the data active means normalised signal below about 0.5
# Target sequence (O95931 whole entry, looked up): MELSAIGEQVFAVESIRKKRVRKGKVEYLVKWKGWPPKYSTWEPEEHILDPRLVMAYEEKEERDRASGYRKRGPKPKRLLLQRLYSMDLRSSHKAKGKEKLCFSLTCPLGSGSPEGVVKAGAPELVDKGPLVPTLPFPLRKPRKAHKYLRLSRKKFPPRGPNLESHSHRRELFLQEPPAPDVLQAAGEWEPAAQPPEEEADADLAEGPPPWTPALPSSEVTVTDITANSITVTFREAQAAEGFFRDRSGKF
# Numbers stand for hits; i = inactive; ! = not active in a repeat. Many of the other results were omitted from the sample, so hits are more common in it than they were.
SMILES,CBX7 AlphaScr
O=C(c1c[nH]c2ccc(S(=O)(=O)N3CCCCC3c3cccnc3)cc2c1=O)N1CCCC1 (stereo not given),i
Cc1ccn2c(Nc3ccccc3C)c(-c3ccc(Cl)cc3)nc2c1,i
CCOC(=O)c1ccc2c(c1)N(Cc1ccc(Cl)cc1)C(=O)CS2,i
O=C(CCN1C(=O)COc2ccccc21)NCc1ccccn1,0.161
COc1cc2c(C(=O)NCc3ccc(F)cc3)cn(C)c(=O)c2cc1OC,i
N#Cc1nc(COc2ccccc2F)oc1NCCc1ccccc1,0.49
CCCc1cc(-c2[nH]ncc2-c2ccc3c(c2)OCCO3)c(O)cc1OC,0.292
CCCOc1ccc(-c2nc(Oc3ccc(C)cc3)c3ccccc3n2)cc1,i
CCC(=O)N1CCc2cc(S(=O)(=O)N3CCCC(C)C3)ccc21 (stereo not given),i
O=C(O)c1ccc(Nc2nc(-c3ccncc3)cs2)cc1,i
Cc1cc(NC(=O)CSc2nnc(CNC(=O)c3c(F)cccc3Cl)o2)no1,0.0292
Cc1ccccc1Nc1c(-c2ccccn2)nc2cnccn12,i
CCN(c1ccccc1)S(=O)(=O)c1ccc(C(=O)Nc2nnc(C3CC3)o2)cc1,0.066
CCCN(CCC)S(=O)(=O)c1ccc(C(=O)Nc2nnc(C3CC3)o2)cc1,i
Cc1c(C(=O)Nc2ccc(F)c(Cl)c2)sc2ncn(Cc3cccc(F)c3)c(=O)c12,i
c1csc(-c2nc3ccccn3c2Nc2ccc3c(c2)OCCO3)c1,i
FC(F)(F)c1cccc(-n2nc(-c3ccc(Cl)cc3)cc2-c2ccc(Cl)cc2)c1,i
O=S(=O)(c1ccc(-c2csc(Nc3ccc4c(c3)OCO4)n2)cc1)N1CCCCC1,i
COc1ccc(CN2C(=O)c3cccnc3C2O)cc1 (stereo not given),0.0103
CC1(C)CC(=O)c2cc(C(=O)N3CCOCC3)c(=O)n(-c3ccc(Cl)cc3)c2C1,i
CCc1cccc(C)c1Nc1c(-c2ccc(F)cc2)nc2nc(C)cc(C)n12,i
CCCCN(CCCC)S(=O)(=O)c1ccc2oc(C(=O)N3CCCCCC3)c(C)c2c1,i
COc1ccc(-c2nc3cc(C)ccn3c2Nc2ccccc2C)cc1,i
COc1cc(S(=O)(=O)NCCc2c(C)[nH]c3ccc(C)cc23)ccc1Cl,0.43
CC1(C)CC(=O)N(CC(=O)NCCc2ccccc2)c2ccccc2S1(=O)=O,i
SMILES,CBX7 AlphaScr
Cc1ccc(Oc2cc([N+](=O)[O-])cc3c2C(=O)Nc2ccccc2O3)cc1,i
N#Cc1nc(COc2ccc(F)cc2)oc1NCCc1ccccc1,i
COCCNC(=O)CSc1nc(-c2ccc(SC)cc2)[nH]c1-c1ccccc1,i
Cc1cc(C)n(-c2nc3ccccc3nc2Nc2ccc(N3CCCCC3)cc2)n1,0.42
Cc1ccn2c(Nc3ccccc3)c(-c3ccccn3)nc2c1,0.06
CCc1ccc(C(=O)CC2(O)C(=O)N(Cc3ccccc3C)c3ccccc32)cc1 (stereo not given),0.45
O=C(CN1N=C(c2ccccc2)CCC1=O)NCCN1CCOCC1,i
COc1ccc(-n2nnc3c(=O)n(CC(=O)NC4CCCCC4)cnc32)cc1,i
Cn1c(C(=O)N2CCC(C(=O)NC3CCCC3)CC2)cc2sccc21,i
O=C(Nc1ccc2[nH]c(=O)[nH]c2c1)C1COc2ccccc2O1 (stereo not given),i
CCc1cc(-c2[nH]ncc2-c2ccc3c(c2)OCCO3)c(O)cc1O,i
CC1CCN(S(=O)(=O)c2ccc(C(=O)Nc3nc(-c4ccccn4)cs3)cc2)CC1,i
c1ccn2c(Nc3ccc4c(c3)OCCO4)c(-c3ccc(N4CCOCC4)cc3)nc2c1,i
Cc1cc(C)cc(-n2ccnc2SCC(=O)Nc2cccc(C(F)(F)F)c2)c1,i
Cc1ccc(NC(=O)C2CC2(c2ccccc2C)c2ccccc2C)cc1 (stereo not given),i
CCCc1sc(Nc2ccc(C)cc2)nc1-c1ccc(Cl)c(Cl)c1,i
COc1ccc(CN2C(=O)c3cccnc3C2Nc2cc(Cl)ccc2OC)cc1 (stereo not given),0.00532
Clc1ccc(-c2csc(Nc3ccc(Br)cc3)n2)cc1Cl,0.46!
Cc1ccc(-c2csc(Nc3ccc(Cl)cc3)n2)cc1C,0.31!
COc1ccc(CNC(=O)CCC(=O)Nc2ccc3nc(N4CCCCC4)cc(C)c3c2)cc1,i
Cc1cccc(Nc2nc(-c3ccncc3)cs2)c1,i
COc1ccccc1CNC(=O)C1C2C=CC3(CN(Cc4ccccc4Cl)C(=O)C13)O2 (stereo not given),i
COc1cc(/C=C/c2cc(C(F)(F)F)[nH]c(=O)n2)ccc1OCc1ccccc1F,i
Cc1nc(Nc2cccc(C(F)(F)F)c2)c2c(C)c(C)sc2n1,0.453
CCOc1ccc(Cc2nc3cc(C(=O)c4ccccc4)ccc3[nH]c2=O)cc1,i
SMILES,CBX7 AlphaScr
COCc1nc2ccccc2n1CCCOc1ccccc1C,i
Cc1c(Cl)cccc1Nc1nc(-c2cccnc2)cs1,i
COc1ccc(-c2cc3ccccc3n2CC(O)CNC2CCCCC2)cc1 (stereo not given),i
COc1ccc(Nc2cc(C(=O)N(C)Cc3ccccc3)c3ccccc3n2)cc1,i
O=C(Nc1nc(-c2ccc(F)cc2)cs1)c1cccc(Br)c1,i
CCOC(=O)c1cc(-c2ccccc2)n(CCC(=O)NCc2ccccc2OC)c1C,i
CCCCN(CCCC)S(=O)(=O)c1ccc2oc(C(=O)Nc3ccc(F)c(F)c3)c(C)c2c1,i
O=C1c2cccnc2C(Nc2ccc(F)cc2)N1Cc1ccc(F)cc1 (stereo not given),i
Brc1ccc(NCc2nc3ccccc3n2CCOc2ccccc2)cc1,i
COc1ccccc1Nc1cc(C(=O)NCCC2=CCCCC2)c2ccccc2n1,i
COc1ccc(NC(=O)c2cc3c(s2)-c2ccccc2OC3)c(OC)c1,i
COc1ccccc1CNC(=O)CN1CCCN(Cc2ccc(F)cc2Cl)C1=O,i
CCCc1nc(Nc2nc3ccccc3o2)ncc1C(=O)OCC,i
CCCN1CCCc2cc(CN(CCCOC)C(=O)Nc3ccc(OCC)cc3)ccc21,0.23
CCOc1ccc(NC2c3ccccc3C(=O)N2c2cccnc2)cc1 (stereo not given),i
Cc1nc(N2CCCCC2)c2c(C)c(C(=O)Nc3ccc4c(c3)OCO4)sc2n1,i
COc1ccc(N2CCC(CNC(=O)Nc3ccccc3)C2)cc1 (stereo not given),i
COc1cc(Nc2nc(-c3ccc(-c4ccccc4)cc3)cs2)c(OC)cc1Cl,i
COc1ccc(CCn2c(=O)c3cccnc3n(Cc3ccc(F)cc3)c2=O)cc1OC,i
CSCC[C@@H](C(=O)Nc1ccc2c(c1)OCO2)N1Cc2ccccc2C1=O,i
O=C(CC1C(=O)N(c2cccc(Cl)c2)C(=O)N1Cc1cccs1)Nc1ccc(F)cc1 (stereo not given),i
CCc1nnc(NC(=O)c2cc(OC)c(OC)c(OC)c2)s1,i
Cc1cc(C)n(-c2nc3ccccc3nc2Nc2ccc(F)cc2)n1,i
COc1cccc(N2C(=O)c3ccc(C(=O)Nc4ccccc4O)cc3C2=O)c1,i
CCc1cc2c(C)cc(=O)oc2c(CN2CCCCCC2)c1O,i
Cc1ccc(C)c(NC(=O)c2cnn(-c3ccccc3)c2C2CCNCC2)c1,i
COc1ccc(CNC(=O)CCc2nc(-c3ccccc3F)no2)cc1,i
